Some of the results follow. Active and inactive are the calls of the source.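 Rule for the calls, unless noted: active = drop in membrane potential signal beyond 5 SD of the control wells in both duplicate plates; inactive = the rest.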
The compounds below were run on TRPC4 (transient receptor potential cation channel C4), mouse (assay: DAMGO-evoked mouse TRPC4 response blockade – cell-based, second screen, HEK293 TRPC4/mu-opioid, membrane potential dye, selectivity assay for TRPC6 modulator project, confirmation (AID 488928;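 note: TRPC4 counter screen for TRPC6 hits run under conditions tuned for TRPC6 not TRPC4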)). Conditions: membrane potential dye fluorescence, at 10 µM, stimulated with maximal-effect DAMGO; active compounds read high.

| Compound | inhibition | outcome |
| --- | --- | --- |
| Cc1cccc(NC(=S)NCCN(C2CCCCC2)C2CCCC2)c1 | 68.5% (active) | – |
| Cc1cc(N2CCN(S(=O)(=O)c3ccc(C)c(C)c3)CC2)c2ccccc2n1 | 65% (active) | – |
| N=c1c2c3c(sc2ncn1CCCN1CCOCC1)CCCCC3 | 52.5% (active) | – |
| CCCCc1nc(NCCN)c(C#N)c2c1CSC(C)(C)C2 | 56.5% (active) | – |
| OCCC1CN(Cc2ccc3nsnc3c2)CCN1C1CCCCC1 (stereo not given) | 37% (active) | – |
| CCN(CC)S(=O)(=O)c1ccc(N2CC(C(=O)NCc3cccnc3)CC2=O)cc1 (stereo not given) | – | inactive |
| Nc1ccc(C(=O)N2CCN(S(=O)(=O)c3ccc(Cl)cc3)CC2)cc1[N+](=O)[O-] | – | inactive |
| CCC(C)NCCOCCOc1ccc(Br)cc1C (stereo not given) | – | inactive |
| N=c1n(CCc2ccccc2)c2ccccc2n1Cc1ccccc1F | 90.5% (active) | – |
| Cc1cccn2c(=O)c3cc(C#N)c(=O)n(CCCN4CCOCC4)c3nc12 | 47.5% (active) | – |
| O=C(CN1CCCCCC1)N1c2ccccc2Sc2ccc(C(F)(F)F)cc21 | – | inactive |
| CN1CCN(c2ccc([N+](=O)[O-])c(Sc3nc4ccccc4[nH]3)c2)CC1 | 58.5% (active) | – |
| O=S(=O)(c1cccc(Cn2nnc(-c3ccc(F)cc3)n2)c1)N1CCOCC1 | – | inactive |
| Cn1c(/C(C#N)=C2/CCCCCN2)nc2ccccc21 | – | inactive |
| CC(C)C(c1nnnn1CCc1ccccc1)N1CCN(C(=O)c2ccco2)CC1 (stereo not given) | – | inactive |
| CCC(C)(C)NC(=O)CN(C(=O)CCC(=O)Nc1nccs1)c1ccc2c(c1)OCO2 | – | inactive |
| COc1ccc(-c2nnc(NC(=O)CS(=O)(=O)c3ccc(Cl)cc3)o2)c(OC)c1 | – | inactive |
| CCCCN(C)CCCNC(=O)c1cc(-c2cccs2)nc2ccccc12 | 65.5% (active) | – |
| Cc1ccc(NC(=S)N(CCCN2CCCC2)Cc2cccn2Cc2ccc(Cl)cc2)cc1 | 47.5% (active) | – |
| O=C(c1ccc(-n2cnnn2)cc1)N1CCN(C(c2ccccc2)c2ccccc2)CC1 | – | inactive |

| Compound | inhibition | outcome |
| --- | --- | --- |
| CC(=O)Nc1ccc(NC(=O)CN2CCCC(C)C2)c(Cl)c1 (stereo not given) | – | inactive |
| CCCN(CCc1ccccc1)C1CCc2c(O)cccc2C1 (stereo not given) | 68.5% (active) | – |
| Cc1cc(C)c2nc3nc(C)cc(C)c3c(N)c2c1 | 48% (active) | – |
| CCN(CC)CCNc1nc(-c2ccc(OC(F)F)cc2)c(C)s1 | 50.5% (active) | – |
| CCOc1nc(NCCN2CCOCC2)nc(Nc2ccc(C)cc2)n1 | – | inactive |
| CCOc1ccc(/C(O)=C2/C(=O)C(=O)N(Cc3cccnc3)C2c2ccc(N(C)C)cc2)c(C)c1 (stereo not given) | – | inactive |
| O=C1CN(C(=O)c2ccccc2F)C(c2ccc(F)cc2)c2cc(F)ccc2N1 (stereo not given) | – | inactive |
| Cc1nc(C(=O)NCc2ccccc2)sc1C1(C)CC(c2cccnc2)=NO1 (stereo not given) | – | inactive |
| CCOC(=O)c1sc2nc(CSCC(=O)OCc3ccc(C(=O)OC)o3)[nH]c(=O)c2c1C | – | inactive |
| c1ccc(C2CNCc3c2ccc2ccccc32)cc1 (stereo not given) | 81.5% (active) | – |
| COc1ccc(Br)cc1/C=N/n1c(C)nnc1C | – | inactive |
| Clc1ccc(-n2nnnc2-c2cnc(-c3ccccn3)nc2-c2cccs2)cc1 | – | inactive |
| Cc1ccc2c(c1)C1CN(C)CCC1N2C(=S)Nc1ccc(Cl)cc1Cl (stereo not given) | 49.5% (active) | – |
| COC(=O)c1c(NC(=O)c2ccc(S(=O)(=O)N3CCOCC3)cc2)sc2c1CCN(C(C)C)C2 | 37.5% (active) | – |
| Cc1c(CCOC(=O)CC23CC4CC(CC(C)(C4)C2)C3)sc[n+]1Cc1ccc([N+](=O)[O-])cc1 | – | inactive |
| CCc1ccc(OCC(=O)N(Cc2ccccc2)C2CCS(=O)(=O)C2)cc1 (stereo not given) | – | inactive |
| COC(=O)c1ccccc1NC(=O)C1CCN(S(=O)(=O)c2cc(OC)ccc2OC)CC1 | – | inactive |
| CC(C)(C)Nc1nc(-c2ccccn2)nc2ccccc12 | 74% (active) | – |
| CCCc1cc(=O)oc2c(C)c(O)c(CN3CCCCC3)cc12 | – | inactive |
| CCCCN(CCCC)CC(O)Cn1c2ccccc2c(=O)c2ccccc21 (stereo not given) | 85.5% (active) | – |

What follows are compounds tested against Short transient receptor potential channel 6 (Mus musculus) (UniProt Q61143) (assay: blockers of TRPC6 cation channel activity – HEK293 cells, membrane potential dye, duplicate, confirmation (AID 488960;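 active = fluorescence ratio falls more than 5 SD below the full-stimulation control mean, in both duplicate runs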;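 for inhibition: integrated fluorescence ratio of peak minus minimum over baseline after agonist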)). Conditions: ACh-evoked depolarization, at 10 µM; active compounds read high.
Sequence of Short transient receptor potential channel 6 (Mus musculus) (Q61143 whole entry, looked up): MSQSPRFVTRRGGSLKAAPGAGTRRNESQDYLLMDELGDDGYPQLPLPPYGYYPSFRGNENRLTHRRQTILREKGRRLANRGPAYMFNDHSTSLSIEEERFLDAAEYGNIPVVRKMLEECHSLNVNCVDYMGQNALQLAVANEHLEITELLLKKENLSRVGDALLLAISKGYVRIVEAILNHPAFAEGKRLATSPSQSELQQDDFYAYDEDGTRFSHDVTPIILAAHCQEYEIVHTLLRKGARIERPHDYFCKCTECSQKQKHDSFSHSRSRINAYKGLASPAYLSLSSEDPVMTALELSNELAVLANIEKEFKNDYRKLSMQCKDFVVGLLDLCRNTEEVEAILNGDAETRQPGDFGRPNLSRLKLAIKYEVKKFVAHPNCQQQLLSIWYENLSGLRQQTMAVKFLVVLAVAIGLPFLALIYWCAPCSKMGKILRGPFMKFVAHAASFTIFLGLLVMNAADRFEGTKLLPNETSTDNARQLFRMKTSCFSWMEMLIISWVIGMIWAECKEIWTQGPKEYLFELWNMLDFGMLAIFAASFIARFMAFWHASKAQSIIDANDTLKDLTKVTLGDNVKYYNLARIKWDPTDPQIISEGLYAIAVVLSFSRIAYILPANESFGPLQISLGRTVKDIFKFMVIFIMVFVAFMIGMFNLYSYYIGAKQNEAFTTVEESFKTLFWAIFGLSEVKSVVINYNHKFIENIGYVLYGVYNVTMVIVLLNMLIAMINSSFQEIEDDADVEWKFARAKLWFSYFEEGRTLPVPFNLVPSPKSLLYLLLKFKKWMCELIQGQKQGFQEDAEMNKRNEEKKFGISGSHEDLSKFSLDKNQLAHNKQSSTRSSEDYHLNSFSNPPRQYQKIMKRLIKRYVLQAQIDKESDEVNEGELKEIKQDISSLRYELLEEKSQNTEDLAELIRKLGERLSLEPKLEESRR

| Compound | inhibition | outcome |
| --- | --- | --- |
| Cc1cccc(NC(=S)NCCN(C2CCCCC2)C2CCCC2)c1 | 44.5% (active) | – |
| Cc1cc(N2CCN(S(=O)(=O)c3ccc(C)c(C)c3)CC2)c2ccccc2n1 | – | inactive |
| N=c1c2c3c(sc2ncn1CCCN1CCOCC1)CCCCC3 | – | inactive |
| CCCCc1nc(NCCN)c(C#N)c2c1CSC(C)(C)C2 | – | inactive |
| OCCC1CN(Cc2ccc3nsnc3c2)CCN1C1CCCCC1 (stereo not given) | – | inactive |
| CCN(CC)S(=O)(=O)c1ccc(N2CC(C(=O)NCc3cccnc3)CC2=O)cc1 (stereo not given) | – | inactive |
| Nc1ccc(C(=O)N2CCN(S(=O)(=O)c3ccc(Cl)cc3)CC2)cc1[N+](=O)[O-] | 72.5% (active) | – |
| CCC(C)NCCOCCOc1ccc(Br)cc1C (stereo not given) | – | inactive |
| N=c1n(CCc2ccccc2)c2ccccc2n1Cc1ccccc1F | 66.5% (active) | – |
| Cc1cccn2c(=O)c3cc(C#N)c(=O)n(CCCN4CCOCC4)c3nc12 | 67.5% (active) | – |
| O=C(CN1CCCCCC1)N1c2ccccc2Sc2ccc(C(F)(F)F)cc21 | 46.5% (active) | – |
| CN1CCN(c2ccc([N+](=O)[O-])c(Sc3nc4ccccc4[nH]3)c2)CC1 | 52.5% (active) | – |
| O=S(=O)(c1cccc(Cn2nnc(-c3ccc(F)cc3)n2)c1)N1CCOCC1 | – | inactive |
| Cn1c(/C(C#N)=C2/CCCCCN2)nc2ccccc21 | – | inactive |
| CC(C)C(c1nnnn1CCc1ccccc1)N1CCN(C(=O)c2ccco2)CC1 (stereo not given) | 70% (active) | – |
| CCC(C)(C)NC(=O)CN(C(=O)CCC(=O)Nc1nccs1)c1ccc2c(c1)OCO2 | – | inactive |
| COc1ccc(-c2nnc(NC(=O)CS(=O)(=O)c3ccc(Cl)cc3)o2)c(OC)c1 | – | inactive |
| CCCCN(C)CCCNC(=O)c1cc(-c2cccs2)nc2ccccc12 | – | inactive |
| Cc1ccc(NC(=S)N(CCCN2CCCC2)Cc2cccn2Cc2ccc(Cl)cc2)cc1 | – | inactive |
| O=C(c1ccc(-n2cnnn2)cc1)N1CCN(C(c2ccccc2)c2ccccc2)CC1 | 44.5% (active) | – |

| Compound | inhibition | outcome |
| --- | --- | --- |
| CC(=O)Nc1ccc(NC(=O)CN2CCCC(C)C2)c(Cl)c1 (stereo not given) | 66% (active) | – |
| CCCN(CCc1ccccc1)C1CCc2c(O)cccc2C1 (stereo not given) | – | inactive |
| Cc1cc(C)c2nc3nc(C)cc(C)c3c(N)c2c1 | – | inactive |
| CCN(CC)CCNc1nc(-c2ccc(OC(F)F)cc2)c(C)s1 | – | inactive |
| CCOc1nc(NCCN2CCOCC2)nc(Nc2ccc(C)cc2)n1 | – | inactive |
| CCOc1ccc(/C(O)=C2/C(=O)C(=O)N(Cc3cccnc3)C2c2ccc(N(C)C)cc2)c(C)c1 (stereo not given) | – | inactive |
| O=C1CN(C(=O)c2ccccc2F)C(c2ccc(F)cc2)c2cc(F)ccc2N1 (stereo not given) | – | inactive |
| Cc1nc(C(=O)NCc2ccccc2)sc1C1(C)CC(c2cccnc2)=NO1 (stereo not given) | 114% (active) | – |
| CCOC(=O)c1sc2nc(CSCC(=O)OCc3ccc(C(=O)OC)o3)[nH]c(=O)c2c1C | 90% (active) | – |
| c1ccc(C2CNCc3c2ccc2ccccc32)cc1 (stereo not given) | 58% (active) | – |
| COc1ccc(Br)cc1/C=N/n1c(C)nnc1C | – | inactive |
| Clc1ccc(-n2nnnc2-c2cnc(-c3ccccn3)nc2-c2cccs2)cc1 | – | inactive |
| Cc1ccc2c(c1)C1CN(C)CCC1N2C(=S)Nc1ccc(Cl)cc1Cl (stereo not given) | – | inactive |
| COC(=O)c1c(NC(=O)c2ccc(S(=O)(=O)N3CCOCC3)cc2)sc2c1CCN(C(C)C)C2 | – | inactive |
| Cc1c(CCOC(=O)CC23CC4CC(CC(C)(C4)C2)C3)sc[n+]1Cc1ccc([N+](=O)[O-])cc1 | – | inactive |
| CCc1ccc(OCC(=O)N(Cc2ccccc2)C2CCS(=O)(=O)C2)cc1 (stereo not given) | – | inactive |
| COC(=O)c1ccccc1NC(=O)C1CCN(S(=O)(=O)c2cc(OC)ccc2OC)CC1 | – | inactive |
| CC(C)(C)Nc1nc(-c2ccccn2)nc2ccccc12 | 56.5% (active) | – |
| CCCc1cc(=O)oc2c(C)c(O)c(CN3CCCCC3)cc12 | 54.5% (active) | – |
| CCCCN(CCCC)CC(O)Cn1c2ccccc2c(=O)c2ccccc21 (stereo not given) | 69% (active) | – |

Reference: PubChem BioAssay
